# Test results: the supplement of paper PMC6555819
# What was measured:
# Test in all cases: PBM binding z-score (relative to random genomic background probes); higher = stronger binding; sequences stand for … in GC…GCGATTGACAGCGTAGAATGAAGG
# [1] = tested on: FXR:RXRa (NR concentration 270 nM, RXRa partner concentration 90 nM)
# In short: (§1)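 Binding buffer was PBS pH 7.4 with 2% milk, 0.02% Triton X-100, 1 mM DTT, 0.2 mg/mL BSA and 0.4 mg/ml salmon testes DNA. In it, ligand-free nuclear receptor dimers were incubated 1 h on custom Agilent 4×180K protein-binding microarrays carrying double-stranded probes. Antibodies against each partner (one per run) detected binding, and z-scores were calculated against random background probes after regression normalization of scanned fluorescence.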
# [2] = tested on: LXRa:RXRa (NR concentration 270 nM, RXRa partner concentration 90 nM)
# In short: as §1
# [3] = tested on: LXRa homodimer (NR concentration 270 nM)
# In short: as §1
# [4] = tested on: LXRb:RXRa (NR concentration 270 nM, RXRa partner concentration 90 nM)
# In short: as §1
# [5] = tested on: LXRb homodimer (NR concentration 270 nM)
# In short: as §1
# [6] = tested on: PPARa:RXRa (NR concentration 270 nM, RXRa partner concentration 90 nM)
# In short: as §1
# [7] = tested on: PPARg:RXRa (NR concentration 180 nM, RXRa partner concentration 90 nM)
# In short: as §1
# [8] = tested on: PPARg:RXRa 270nM:90nM, anti-RXR (NR concentration 270 nM, RXRa partner concentration 90 nM)
# In short: as §1
# [9] = tested on: PPARg:RXRa 30nM:10nM, anti-RXR (NR concentration 30 nM, RXRa partner concentration 10 nM)
# In short: as §1
# [10] = tested on: PPARg:RXRa 90nM:30nM, anti-RXR (NR concentration 90 nM, RXRa partner concentration 30 nM)
# In short: as §1
# [11] = tested on: PPARg:RXRa DBDmut IVT, anti-RXR (DBD mutation: RXRa K156A/R161A, NR concentration 270 nM, RXRa partner concentration 90 nM)
# In short: as §1
# [12] = tested on: PPARg:RXRa IVT, anti-PPARg (NR concentration 270 nM, RXRa partner concentration 90 nM)
# In short: as §1
# [13] = tested on: PPARg DBDmut:RXRa IVT, anti-PPARg (DBD mutation: PPARg1 K132A/R137A, NR concentration 270 nM, RXRa partner concentration 90 nM)
# In short: as §1
# [14] = tested on: PPARg DBDmut IVT, anti-PPARg (DBD mutation: PPARg1 K132A/R137A, NR concentration 270 nM)
# In short: as §1
# [15] = tested on: PPARg homodimer (NR concentration 180 nM)
# In short: as §1
# [16] = tested on: PXR:RXRa (NR concentration 270 nM, RXRa partner concentration 90 nM)
# In short: as §1
# [17] = tested on: PXR homodimer (NR concentration 270 nM)
# In short: as §1
# [18] = tested on: RARa:RXR (NR concentration 270 nM, RXRa partner concentration 90 nM)
# In short: as §1
# [19] = tested on: RARa homodimer (NR concentration 270 nM)
# In short: as §1
# [20] = tested on: RARb:RXRa (NR concentration 270 nM, RXRa partner concentration 90 nM)
# In short: as §1
Sequence,PBM binding z-score [1],PBM binding z-score [2],PBM binding z-score [3],PBM binding z-score [4],PBM binding z-score [5],PBM binding z-score [6],PBM binding z-score [7],PBM binding z-score [8],PBM binding z-score [9],PBM binding z-score [10],PBM binding z-score [11],PBM binding z-score [12],PBM binding z-score [13],PBM binding z-score [14],PBM binding z-score [15],PBM binding z-score [16],PBM binding z-score [17],PBM binding z-score [18],PBM binding z-score [19],PBM binding z-score [20]
GCAGACAGGTGAAACTCAGGTAACTCAGGGTGGC,0.432,0.209,-0.137,-0.208,-0.746,1.13,0.585,0.196,-0.602,-0.156,0.904,0.656,-0.318,-0.994,-0.214,0.118,-0.356,0.625,-0.536,0.901
CGTCAAAGTACAAGGTAACGTAACAGAAAGCAGC,0.052,-0.143,-0.279,0.0117,-0.288,0.136,0.969,0.307,0.31,0.0776,0.112,0.638,-0.0581,-0.118,0.323,-0.0227,-0.131,0.281,0.369,1.1
TAGCCTAGTTCATTGGGCCAGTATAGTACGCATC,-0.0548,0.147,-0.141,0.139,-0.687,0.81,0.461,0.538,-0.446,0.253,1.48,1.68,-0.38,-0.291,-0.325,0.756,0.651,-0.0581,-0.777,1.17
TCTTGTAGATCAATAGAGGTTAAGAACGTGCGCT,0.948,2.59,0.355,1.46,-0.115,1.92,0.397,1.66,2.84,2.58,1.69,1.17,0.658,1.03,0.496,1.51,0.111,1.83,0.544,0.956
AGTCAAAGTTCACTAGGTAACGTAGGATTCAGCT,5.02,4.93,3.02,2.92,0.939,4.65,7.24,6.38,3.58,5.79,2.76,4.99,0.535,0.509,2.04,3.89,2.85,2.82,0.778,4.83
CCTTACGGGTCACTCCAGGATATAGCATCGGAGT,4.88,5.8,0.346,2.94,0.014,4.08,3.39,3.49,1.08,2.48,2.53,2.97,0.582,-0.0388,1.51,3.13,0.912,2.84,0.759,3.4
TCGAGCAGGTTAGTCGGGGCATTCAGCCAACATA,-0.0429,-0.284,-0.517,0.593,-0.865,0.572,-0.408,-0.00465,0.101,0.383,0.239,0.431,-0.862,-0.407,-0.0263,0.125,-0.131,0.109,-0.676,0.557
ATCGAAAGGCCGAGGTGAGTATAGAGAAAGGGAA,0.0206,-0.227,-0.447,-0.337,-0.455,-0.0261,0.313,-0.133,-0.0137,-0.154,-0.777,0.581,-0.257,0.0911,0.14,-0.348,0.0633,0.0364,-0.273,1.53
